Rows were chosen to be rich in hits. Some 0.4% of all compounds tested hit in one or more screens of this group.
Rab7 wt GTP bind: dog Rab7 wildtype GTP binding, inhibitors and activators | actives 0.055% (n = 190,000) | AID 758 | GTP binding activity (percent of control), % at 10 µM | GST-Rab7 beads, fluorescent GTP binding, flow cytometry; actives lie on both sides; untreated = 100%, excess cold GTP = 0%;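 active means fluorescent GTP binding to Rab7 beads changed by at least 20 points from the 100% baseline, either direction, mostly lower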;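 further: median green fluorescence of bound Bodipy-FL-GTP per Rab7 bead population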
Cdc42 wt GTP: changes GTP binding to wildtype human Cdc42; P60953; GST-Cdc42 beads, Bodipy-GTP binding, flow cytometry; actives lie on both sides; percent activity (GTP binding), % at 10 µM; actives 0.2% (n = 190,000); AID 761;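 active means percent activity GTP binding at least 20 points away from the 100% baseline, either down as inhibitor or up as activator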;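 further: median bead fluorescence of bound Bodipy-FL-GTP at 100 nM; below 100% means less GTP binding so inhibitor and above means activator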
Target sequence (P60953 whole entry, looked up): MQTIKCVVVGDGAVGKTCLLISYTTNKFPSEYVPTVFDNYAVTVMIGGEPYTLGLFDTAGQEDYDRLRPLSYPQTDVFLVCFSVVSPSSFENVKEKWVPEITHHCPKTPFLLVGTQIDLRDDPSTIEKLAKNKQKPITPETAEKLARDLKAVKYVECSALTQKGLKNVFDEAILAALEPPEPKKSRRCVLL
Rac1 wt modul: human Rac1 wildtype GTP binding, inhibitors and activators | P63000 | GST-Rac1 beads, fluorescent GTP binding, flow cytometry; actives lie on both sides; 0 = cold GTP competed, 100 = untreated | GTP binding activity (% of control), % at 10 µM | actives 0.27% (n = 190,000);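 active means GTP binding activity at least 20 points away from the 100% control level, either lower or higher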
HRas wt GTP: human HRas wildtype GTP binding, change in either direction | P01112 | GST-Ras wt beads, Bodipy-FL-GTP binding, flow cytometry; actives lie on both sides | GTP binding activity, % at 10 µM | actives 0.14% (n = 190,000) | AID 759;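 active means GTP binding activity at least 20% away from the 100% baseline, either lowered as inhibitor or raised as activator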
Target sequence (P01112 whole entry, looked up): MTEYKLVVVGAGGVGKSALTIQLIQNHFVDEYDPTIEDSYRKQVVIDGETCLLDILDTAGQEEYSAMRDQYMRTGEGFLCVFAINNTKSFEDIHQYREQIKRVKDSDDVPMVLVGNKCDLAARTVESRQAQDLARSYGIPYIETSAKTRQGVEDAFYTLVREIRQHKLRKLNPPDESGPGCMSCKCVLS
Rac1 act GTP bind: alters GTP binding to activated mutant human Rac1; percent activity (GTP binding), % at 10 µM; actives 0.11% (n = 190,000); GST-Rac1 activated beads, fluorescent GTP binding, flow cytometry; actives lie on both sides; 100% means binding = to untreated wells; AID 764;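 active means GTP binding at least 20 percentage points away from the 100% baseline, in either direction, so actives lie on both sides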
Rab2A wt mod: changes GTP binding to wildtype dog Rab2A, up or down | GST-Rab2 wt beads, Bodipy-GTP binding, flow cytometry | GTP binding activity, % at 10 µM | actives 0.19% (n = 190,000);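 active means GTP binding activity at least 20 points away from 100%, either lowered or raised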
Large screens that a line does not name were inactive; [ ] = another dose, or the depositor's remark.

COc1cc(/C=N/NC(=O)c2cc3ccccc3cc2O)ccc1OCCN1CCCCC1	Rac1 act GTP bind 76
O=C(CCn1cnnn1)Nc1ccc(Cl)c(Cl)c1	none
COc1cc2ccccc2cc1C(=O)NC(=S)Nc1cccc(C(=O)O)c1	Cdc42 wt GTP 75.0, HRas wt GTP 76.0, Rab2A wt mod 75.0
O=C(CSc1cccc[n+]1[O-])NC(=O)c1ccc(OC(F)F)cc1	none
C=CCNC(=O)c1cc2c(=O)n3cc(C)ccc3nc2nc1NCC1CCCO1 (stereo not drawn)	Rab7 wt GTP bind 65.0, HRas wt GTP 69.0, Rab2A wt mod 78.0
C/C(Cl)=C\COc1cc(C)nc2c(Br)cccc12	none
CCC(SC1=N/C(=C/c2ccccc2)C(=O)N1c1ccccc1)C(=O)Nc1cc(C)on1 (stereo not drawn)	none
Cc1ccccc1OCCn1cc(C(=S)N2CCN(C)CC2)c2ccccc21	none
O=C(Nc1nc2ccccc2[nH]1)c1ccc(F)cc1	none
Cc1c(C(=O)N2CCc3ccccc3C2)oc2ccc(S(=O)(=O)N3CCCCCC3)cc12	Rac1 wt modul 131.0[activator]
O=C(NCCc1c[nH]c2ccccc12)c1cccc(S(=O)(=O)Nc2ccccc2Cl)c1	Rab2A wt mod 79.0
O=c1[nH][nH]c2cc(=O)n(-c3ccc(Cl)cc3)nc12	none
COC(=O)CCC(=O)NNC(=O)Cc1ccccc1	none
COc1ccc(CC2(CO)CCN(S(=O)(=O)c3sccc3C)CC2)cc1	Rab7 wt GTP bind 66, Cdc42 wt GTP 63, Rac1 wt modul 58, HRas wt GTP 61, Rac1 act GTP bind 57, Rab2A wt mod 66
Cc1[nH]c2ccccc2c1C(=O)COC(=O)c1ccc2c(=O)n3c(nc2c1)CCC3	none
COc1ccccc1CNC(=O)c1c(N)n(CCCN2CCOCC2)c2nc3ccccc3nc12	Rac1 wt modul 78.0
Cc1ccc(/C=N/NC(=O)c2ccc(Cn3cc([N+](=O)[O-])cn3)o2)cc1	none
COc1cccc(N=Nc2c(N)[nH]n3c(=O)cc(-c4ccccc4)nc23)c1	none
Nc1[nH]n2c(=O)c3c(nc2c1N=Nc1ccc(Cl)cc1)CCCC3	Rac1 wt modul 74
COc1cccc(CC2(CO)CCCN(Cc3cn[nH]c3-c3cc(C)ccc3C)C2)c1 (stereo not drawn)	none
Nc1ccc2c(c1)C(=O)C(=O)c1ccccc1-2	Cdc42 wt GTP 70.0
NC(=S)N=Nc1c(O)[nH]c2cc(F)c(F)cc12	Rab2A wt mod 78.0
Cc1ccc(N=Nc2c(N)[nH]n3c(=O)cc(-c4ccccc4)nc23)cc1	Cdc42 wt GTP 79, Rac1 wt modul 79, Rac1 act GTP bind 77, Rab2A wt mod 78
O=C(Oc1ccc(C(=S)N2CCOCC2)cc1Br)c1cc(Cl)ccc1Cl	none
Cc1nc2ccccn2c1-c1csc(Nc2cccc(O)c2)n1	Rac1 wt modul 75.0
O=S(=O)(Cc1ccccc1)N1CCc2ccccc21	Rab2A wt mod 37
CN1C(=O)/C(=C2\SC(=S)N(CC3CCCO3)C2=O)c2ccccc21 (stereo not drawn)	none
O=C1CC(C(=O)NC2CCCCC2)C2(CCCCC2)O1 (stereo not drawn)	none
CC(=C\c1ccco1)/C=C(\C#N)C(=O)NCCc1c[nH]c2ccccc12	none
OC(COc1ccc2ccccc2c1)Cn1ccnc1 (stereo not drawn)	none
O=C(COC(=O)/C=C/c1ccc([N+](=O)[O-])cc1)NC(c1ccccc1)c1ccccc1	none
COc1ccc(CC(=O)NNC(=O)c2ccncc2)cc1	none
O=C(N/N=C/c1c(O)n(Cc2ccccc2)c(=O)c2ccccc12)c1cccnc1	Cdc42 wt GTP 65.0, Rac1 wt modul 55.0, HRas wt GTP 78.0, Rac1 act GTP bind 68.0, Rab2A wt mod 71.0
O=C(NCc1ccc2c(c1)OCO2)C1CCCN1S(=O)(=O)c1ccc(Cl)cc1 (stereo not drawn)	none
CCCOc1ccc(N2CC(C(=O)Nc3ccc(N4CCOCC4)cc3)CC2=O)cc1 (stereo not drawn)	none

From PubChem BioAssay
